# Hits are enriched below; roughly 2.3% of the tested compounds scored in any of these assays.
# M1 ag parental = M1 agonist counterscreen hit in parental CHO-K1 cells; Fluo-8 calcium fluorescence; scaled to maximal ATP response, vehicle zero; activation, % at 3 µM; 360,000 compounds, 0.48% hits; AID 602248; in the data active = activation above about 15%;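 note: untransfected CHO-K1 host cells lacking M1 receptor as counterscreen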
# CHRM1 PAM = human CHRM1 positive allosteric modulation | CHO-K1 hM1, Fluo-8 calcium fluorescence, ACh EC20; 0% = ACh EC20, 100% = maximal ACh | activation, % at 3 µM | 360,000 compounds, 0.088% hits | AID 588819; in the data active = activation above about 19%, passing the limit was not always enough
# Target sequence (P11229 whole entry, looked up): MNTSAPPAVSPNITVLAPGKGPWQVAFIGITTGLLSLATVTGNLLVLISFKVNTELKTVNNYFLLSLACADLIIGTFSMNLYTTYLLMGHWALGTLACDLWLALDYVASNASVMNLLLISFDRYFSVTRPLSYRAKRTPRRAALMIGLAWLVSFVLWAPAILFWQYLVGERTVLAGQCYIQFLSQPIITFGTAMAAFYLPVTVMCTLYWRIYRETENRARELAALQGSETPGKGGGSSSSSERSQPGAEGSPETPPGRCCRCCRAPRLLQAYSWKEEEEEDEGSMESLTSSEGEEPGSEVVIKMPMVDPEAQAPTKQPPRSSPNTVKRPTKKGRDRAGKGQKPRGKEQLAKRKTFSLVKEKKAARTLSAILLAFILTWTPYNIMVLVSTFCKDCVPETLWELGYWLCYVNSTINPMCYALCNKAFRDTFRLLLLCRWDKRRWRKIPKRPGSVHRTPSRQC
# M1 PAM parental = nonselective activator or artifact in parental CHO-K1 calcium assay; activation, % at 3 µM; ATP EC20, Fluo-8 calcium fluorescence; 0% at ATP EC20, 100% at ATP max; AID 602247; 360,000 compounds, 0.02% hits;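 active = activation above the run cutoff, the mean activation of all test compounds plus 3 SD, cut at about 40% in these data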;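 note: peak over basal fluorescence ratio in a 140 s read after ATP addition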
# CHO-K1 Ca antag = counter-screen for M1 antagonists: effect in parental CHO-K1 cells. ATP-induced calcium, Fluo-8 fluorescence. 360,000 compounds, 0.6% hits. inhibition, % at 3 µM. AID 602250;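 active = inhibition above a per-plate cutoff, the plate's mean sample inhibition plus 3 SD, cut at about 24% in these data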;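 note: 0% = DMSO plus EC80 ATP and 100% = DMSO alone without ATP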
# CHRM1 agonist = agonists of human M1 muscarinic receptor; CHO-K1 hM1, Fluo-8 calcium fluorescence, agonist mode; 0% DMSO, 100% acetylcholine EC100; activation, % at 3 µM; 360,000 compounds, 0.33% hits;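 active = activation above the run's mean compound activation plus 3 SD, cut at about 16% in these data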;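 note: peak over basal fluorescence ratio within a 140 s kinetic read after compound addition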
# M1 antag = human CHRM1 antagonism. P11229. 360,000 compounds, 1.3% hits. CHO-K1 hM1, Fluo-8 calcium fluorescence, ACh EC80 antagonist. inhibition, % at 3 µM;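 active = percent inhibition above its own plate's cutoff, namely the mean of that plate's compound wells plus 3 SD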;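 note: peak over basal fluorescence ratio during 140 s after agonist addition; 0% = ACh EC80 plus DMSO and 100% = DMSO alone without agonist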
# * = called active by the depositor; . = no result given.
SMILES,M1 ag parental,CHRM1 PAM,M1 PAM parental,CHO-K1 Ca antag,CHRM1 agonist,M1 antag
CN(C)CCCNc1nc(N)c([N+](=O)[O-])c(NCc2ccccc2)n1,0,-22,3,2,-10,52*
Cc1ccc2ccccc2c1C(O)c1ncc(-c2ccc(F)cc2)[nH]1 (stereo not drawn),4,2,2,2,2,2
O=C1NCCN/C1=C\C(=O)c1ccc(Br)cc1,2,2,-5,-3,-1,-12
COc1cccc(C2=Cc3ccc(F)cc3C(CC(C)=O)N2c2ccc(C#CC3(O)CCCCC3)cc2)c1 (stereo not drawn),2,.,46*,-28,.,.
NC(=O)COC(=O)c1ccc(Cl)c(S(=O)(=O)N2CCCCCC2)c1,1,6,6,-16,-4,-5
COc1ccc(-c2nnc(NC(=O)C(C)C)s2)c(OC)c1,5,-10,28,-4,-1,39*
Cc1cccc2sc(NNC(=O)c3ccc(S(=O)(=O)N4CCCC(C)C4)cc3)nc12 (stereo not drawn),1,-16,-7,5,-1,67*
O=C(NCc1ccccn1)c1cccc(NS(=O)(=O)c2ccc(Br)cc2)c1,3,4,25,-7,2,-4
O=S(=O)(CC(O)(c1ccccc1)c1ccccc1)CC(O)(c1ccccc1)c1ccccc1,1,6,5,-11,-4,-15
CCn1ccnc1CN(C)C(=O)CCc1nnc(CCCc2ccccc2)o1,0,5,-15,24*,-9,4
CCOc1ccccc1NC(=O)CCNC(=O)C1CCN(S(=O)(=O)c2ccccc2)CC1,2,5,18,-19,-2,-14
CC1(C)C(=O)Nc2ccccc2N1C(=O)COc1ccccc1C#N,0,-2,3,-11,-4,-4
COC(=O)c1ccc(OCCCCN(C)Cc2ccccc2)cc1,2,-22,24,-7,-8,31*
COCCCNC1=C(C#N)C(=O)NC(c2cccs2)S1 (stereo not drawn),0,-2,5,-7,-1,8
CCN(CC)CCC(=O)N1c2ccccc2Sc2ccc(Cl)cc21,1,-26,12,2,-7,100*
CCC(C)(C#CCN1CCCCC1)OC(C)=O (stereo not drawn),0,-23,4,1,-13,22
CCN(CC(=O)Nc1ccc(OC)cc1)C(=O)Cc1ccsc1,0,27*,12,-17,1,-25
Cc1ccc(S(=O)(=O)NNc2ccccc2)cc1,0,5,-4,16,0,-7
Cc1ccc(S(=O)(=O)N2CCN(C(=O)COC(=O)COc3ccc(Cl)cc3C)CC2)c(C)c1,5,-2,6,-13,0,3
CCc1ccc(Cn2nnc(C(=O)Nc3ccc(OC)cc3OC)c2N)cc1,4,9,31,-12,25*,-8
Cc1cc2n(n1)C(c1sccc1C)Nc1c(C)cccc1-2 (stereo not drawn),0,12,-6,25*,0,2
Cc1cccc(NC(=S)NNc2cccc(Cl)c2)c1,0,13,6,3,-1,-15
C[N+](C)(C)CCOC(=O)C1(c2ccccc2)CCCC1,1,-22,16,-12,-5,99*
COc1ccccc1-c1nnc(Nc2nc3c(OC)cccc3s2)o1,1,13,18,-1,-3,-2
CN1CCN(CCC(=O)N2c3ccccc3Sc3ccc(C(F)(F)F)cc32)CC1,1,-24,-5,-12,-7,42*
SMILES,M1 ag parental,CHRM1 PAM,M1 PAM parental,CHO-K1 Ca antag,CHRM1 agonist,M1 antag
CC1CCCN(C/C=C/c2ccccc2[N+](=O)[O-])C1 (stereo not drawn),1,-5,8,-19,-15,6
Cn1c(N)c(C(=O)CSc2nnnn2-c2ccccc2)c(=O)n(C)c1=O,0,4,0,-5,-1,-4
COc1ccc(C(CNC(=O)CCNS(=O)(=O)c2ccccc2)N2CCOCC2)cc1 (stereo not drawn),0,-13,-14,9,-4,30*
CC(=O)N1CCc2cc(S(=O)(=O)N3CCc4ccccc43)ccc21,15*,-23,1,9,1,60*
C=CCN(C(=O)CCC(=O)Nc1cc(C)on1)C(C(=O)NC1CCCC1)c1cccnc1 (stereo not drawn),0,-2,-7,24*,-2,6
C/C=C/c1cccc(-c2nc(C(=O)NC3CCCC3)cc3c2[C@@H](CCO)N(S(=O)C(C)(C)C)C3)c1 (stereo partly drawn),2,-2,5,1,-5,4
CC(=O)Nc1ccc(S(=O)(=O)NCCc2ccc(S(N)(=O)=O)cc2)cc1,0,9,13,-4,0,-9
NNC(=O)c1[nH]c2ccc([N+](=O)[O-])cc2c1-c1ccccc1,2,4,11,-9,-7,-11
CC(C)(C)n1nnnc1C(c1ccccc1)N1CCN(C/C=C/c2ccccc2)CC1 (stereo not drawn),2,-24,16,-14,-4,63*
CCN(Cc1ccccc1)C(=O)c1cc2c(OC)c(OC)c(OC)cc2[nH]1,1,-9,5,-4,-5,15
Cc1oc(-c2ccccc2Cl)nc1CN1CCCN(C(=O)c2ccco2)CC1,0,8,-6,7,-12,-10
C=CCSc1nc2sc(C)c(C)c2c(=O)[nH]1,0,-20,-1,2,-10,39*
CC(C)CNc1ncnc2c1ncn2[C@H]1CN(Cc2ccc(-c3ccccc3)cc2)C[C@@H](CO)O1,11,-9,-9,10,3,28*
CCCNC(=O)C1(C)CCN(C(=O)c2ccc3c(c2)CCO3)C1 (stereo not drawn),0,31*,8,-1,5,-38
COc1ccc(S(=O)(=O)N(C)C[C@H]2Oc3ccc(NC(=O)c4ccncc4)cc3C(=O)N([C@H](C)CO)C[C@@H]2C)cc1,0,-3,-5,-15,-6,-1
O=C(CN1C(=O)CSc2ccc(S(=O)(=O)N3CCOCC3)cc21)NCCCN1CCCCC1,1,-15,13,-14,-6,38*
CN(CCOc1ccc(Cl)cc1)Cc1cccc(S(=O)(=O)N(C)C)c1,9,-7,10,-8,32*,16
COc1ccc(SCCN2CC[C@@H](C)CCC2=O)cc1,1,-16,-18,24*,-6,26
CCOc1ccc(/C=C/C(=O)OCC(=O)NCCc2ccc(OCC)c(OCC)c2)cc1OC,0,4,-11,-2,-7,-3
COc1ccc(N=C2SCC(c3ccc([N+](=O)[O-])cc3)=NN2CCO)cc1,15*,-7,-7,15,-2,12
CCCNc1c(NS(=O)(=O)c2ccc(Cl)s2)c(=O)oc2ccccc12,0,-1,-12,29*,-2,2

# Compound activity (PubChem BioAssay)
